PubChem BioAssay AID2113 (National Center for Advancing Translational Sciences (NCATS), 2009)
Records with an inconclusive call do not appear. A call without a number means that no potency is given here. Active and inactive are the calls of the source. The call rests on the fitted dose curve; in most records, active means well fitted curve in either direction with a large enough effect; inconclusive means small, poorly fitted or top-dose-only effect; inactive means no such curve, though single readings can be large or run the other way.

Molecular target: Lysosomal alpha-glucosidase (Homo sapiens) (UniProt P10253)
Test: Confirmation of Inhibitors and Activators of Human alpha-Glucosidase From Spleen Homogenate;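 on potency: fluorescence of 4-methylumbelliferone released from a fluorogenic glucopyranoside substrate at pH 5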
Conditions: alpha-glucosidase enzyme activity; series mostly up to 60.5 µM
In short: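 Compounds titrated against spleen-homogenate alpha-glucosidase, pH 5.0, 1 mM 4-MU-glucoside substrate, 37 C for 40 min. Fluorescence after pH 10 stop, normalised to no-enzyme and enzyme controls; Hill-equation AC50.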
Potency means the concentration at half of the fitted maximal effect.

SMILES | Potency
CCCCCCc1cc2cc(C(=O)NC)c(=N)oc2cc1O | inactive
CC(=O)N1CCN(c2ccc(NS(=O)(=O)c3ccc4c(c3)CC(=O)N4)cc2)CC1 | inactive
CCS(=O)(=O)N1Cc2ccccc2CC1C(=O)Nc1ccc(NC(C)=O)cc1 (stereo unspecified) | inactive
COc1cc(CN2CCC(CO)(Cc3cccc(C(F)(F)F)c3)CC2)ccc1F | inactive
CN1CC=C2C(C#N)=C(N)C(C#N)(C#N)[C@H](c3cccc(Cl)c3)C2C1 (stereo partly specified) | inactive
COc1cccc2cc(-c3nc(-c4ccccc4)c(C)s3)c(=O)oc12 | inactive
C=CCn1c2ccccc2c2nnc(SCC(=O)NC(C(=O)OC)C(C)C)nc21 (stereo unspecified) | inactive
O=C(NN=C1c2ccccc2-c2ccccc21)c1cccc(S(=O)(=O)N2CCOCC2)c1 | inactive
N=c1sccn1CC(=O)Nc1cc(S(=O)(=O)N2CCCC2)ccc1Cl | inactive
COc1ccc(CCn2c(N)cc(=O)[nH]c2=O)cc1OC | inactive
COc1ccc2nc3c(cc2c1)Cn1c-3nc2ccccc2c1=O | inactive
c1ccc(-n2c(-c3cccs3)nc3nc4ccccc4nc32)cc1 | inactive
CC1CC(C)CN(CC(=O)N2c3ccccc3CCc3ccccc32)C1 (stereo unspecified) | inactive
CCCN1CNc2c(c(=O)[nH]c(=S)n2CCc2ccccc2)C1 | inactive
O=S(=O)(c1ccc(Cl)cc1)N1CCN(c2nc(-c3cccs3)nc3ccccc23)CC1 | inactive
CC(=O)N1CCN(S(=O)(=O)c2ccc3c(c2)CC(=O)N3)CC1 | 29.8 µM [inhibitor] (active)
COc1ccc(N2CCN(S(=O)(=O)c3ccc4c(c3)CC(=O)N4)CC2)cc1 | 18.8 µM [inhibitor] (active)
CC1CCc2nc(-c3cc4c(ccc5ccccc54)oc3=O)sc2C1 (stereo unspecified) | inactive

SMILES | Potency
CC(=O)c1ccc(N2CCN(S(=O)(=O)c3ccc4c(c3)C(Cl)(Cl)C(=O)N4)CC2)cc1 | 32.6 µM [inhibitor] (active)
O=C(CC(c1ccccc1)c1cc(Br)ccc1O)NCCN1CCOCC1 (stereo unspecified) | inactive
O=S(=O)(c1cccc(Cl)c1)N1CCOCC1 | inactive
Cc1ccc2c(=O)c3ccccc3n(CCCN)c2c1C | inactive
COc1ccc(CCn2c3c(c(=O)[nH]c2=S)CN(C)CN3)cc1OC | 31.6 µM (active)
CCN(CC)c1ccc(/C=N/NC(=O)C(O)c2ccccc2)cc1 (stereo unspecified) | inactive
CC1=CC(=C2C=CC(=O)C=C2)C=C(C)N1C | inactive
CCSc1nc(=S)n(CC)c(C)c1C(C)=O | inactive
Cc1ccccc1S(=O)(=O)N1CCOCC1 | inactive
C=C(C)CC(NCc1ccco1)c1ccc(OC)cc1 (stereo unspecified) | inactive
COc1ccc(CCn2c(N)cc(=O)[nH]c2=S)cc1OC | inactive
CC(C)(C)OC(=O)NCCCC[C@H](NC(=O)c1nc[nH]c1C(=O)NCc1ccccc1)C(=O)OC(C)(C)C | inactive
O=c1oc2ccccc2cc1-c1csc(Cc2nc3c(s2)CCCC3)n1 | inactive
Cc1ccc(S(=O)(=O)N2CCOCC2)cc1 | inactive
O=S(=O)(c1ccc(O)cc1)N1CCOCC1 | inactive
Cc1ccc(CCNC(=O)CNC(=S)N(Cc2ccccc2)Cc2cccnc2)cc1 | inactive
CCCN1CNc2c(c(=O)[nH]c(=S)n2CCc2c(C)cccc2C)C1 | inactive
COc1ccccc1N1CCN(C(c2cccs2)C(C)NC(=O)c2cccs2)CC1 (stereo unspecified) | inactive
